Measurements from PubChem BioAssay (NCI).
Where “and” joins values, the source holds several entries; their conditions need not be identical. Equal entries are not always repeated. This is part of a sample that, as a whole, favours compounds with a hit. Of some 83,000 tested, about 20% had one in any assay.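 Results are percent growth after 48 hours of single-concentration exposure. 100 means growth as in untreated cells, lower positive values show inhibition; negative values down to -100 show cell death.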 Calls of active or inactive are those of the source.

These compounds were tested on SK-MEL-2 melanoma (assay: NCI-60 one-dose screen, 48 h (100 = growth as untreated, 0 = no growth, -100 = all killed)). Conditions: 10 µM.
Description: Growth inhibition of the SK-MEL-2 human tumor cell line is measured as a screen for anti-cancer activity. Cells are grown in 96 well plates and exposed to the test compound for 48 hours. Compounds are tested at a single concentration, which is 10^-5 M for most compounds. The reported endpoint is percent growth (GI% or GIPRCNT), where numbers from 0 - 100% represent growth inhibition, and numbers from -100% - 0 represent cell death. For example, a value of 40 represents 60% growth inhibition. A value of 0 means no net growth occurred over the course of the experiment. A value of -40 indicates 40% of cells at the beginning of the experiment died by the end of the experiment. A value of -100 means all cells are dead at the end of the experiment.
NCI-60 Human Tumor Cell Lines Screen was performed using the standard one-dose NCI protocol, which is described in more detail at https://dtp.cancer.gov/discovery_development/nci-60/default.htm.
Compounds with GIPRCNT values below 10 were considered active. Activity score was based on GIPRCNT using the following formula: […]
Score is 0 for GIPRCNT values of 100 or above, 50 for GIPRCNT values of 0, and 100 for GIPRCNT values of -100.

Structure (SMILES)	growth
CS/C(=C\c1ccc(C(=O)c2ccc(C)cc2)n1C)S(C)=O (stereo not given)	98.8% (inactive)

Same assay, conditions: 10 µM unless noted

Structure (SMILES)	growth
CCC/C(=N/NC(N)=O)c1ccco1	94.8% (inactive)
COc1ccc(S(=O)(=O)c2ccc(F)cc2)cc1	99% (inactive)
CC1OS(=O)OC1C (stereo not given)	91.4% (inactive) and 111% (inactive)
COC(=O)c1ccccc1Cl	108% (inactive)
N#Cc1c(N)nc2c(c(-c3ccc(Cl)cc3)nn2-c2ccccc2)c1C#N	122% [100 µM] (inactive)
OC1CCCN(Cc2ccccc2)C1 (stereo not given)	115% (inactive)
COc1ccc(/C=N/NC(N)=S)cc1	97.5% (inactive)
O=C1c2ccccc2CN1c1ccccc1	70.6% (inactive)
O=C(O)c1cc(=O)[nH]c(=O)[nH]1	111% (inactive) and 65.2% (inactive)
CCCC(=O)Oc1ccc(CC)cc1	107% (inactive)
CC1(C)OC(=O)C(=Cc2ccc(C#N)cc2)C(=O)O1	93.7% (inactive)
OC(CC(c1ccccc1)c1cccc2ccccc12)(c1ccccc1)c1ccccc1 (stereo not given)	77.9% (inactive) and 74.5% (inactive)
CCOC(=O)NC(N)=O	98.7% (inactive) and 126% (inactive)
O=[N+]([O-])c1ccc(N/N=C/C2CCCCCC2)c([N+](=O)[O-])c1	105% (inactive)
CC(=O)Nc1cscc1NC(C)=O	139% (inactive)
OCCSc1ccc(Cl)cc1	109% (inactive) and 90.7% (inactive)
Cc1ccc([N+](=O)[O-])cc1Br	95.6% (inactive)
CNc1ccc(Cl)cc1S(=O)(=O)c1ccccc1[N+](=O)[O-]	103% (inactive) and 85.6% (inactive)
CC1=CC(=O)C=CC1=Nc1ccc(N(C)C)cc1	44.6% (inactive)

Structure (SMILES)	growth
O=C(c1ccc(Cl)cc1)C1C(c2ccccc2)C1[N+](=O)[O-] (stereo not given)	106% (inactive)
CCCCNC(=O)c1ccccc1C	100% (inactive)
COC(=O)c1nc(N)nc(C(=O)OC)c1C(=O)c1cccc2ccccc12	106% (inactive)
CCOCCC(=O)O	109% (inactive)
Nc1ccccc1SC1CC(=O)N(c2ccc(I)cc2)C1=O (stereo not given)	86.9% (inactive)
CC1=CC(=O)c2cccc(NC3=NCCO3)c21	93.8% (inactive)
CN(C=O)c1ccccc1	103% (inactive)
O=c1[nH]c(=O)c2[nH]c(=O)[nH]c2[nH]1	137% (inactive)
COc1ccc([N+](=O)[O-])cc1OC	123% (inactive) and 103% (inactive)
N#CC1c2ccccc2C=CN1C(=O)c1ccccc1 (stereo not given)	109% (inactive)
Cc1cc2nc3ccc(=[N+](C)C)cc-3sc2cc1N	-33.5% (active) and 20.3% (inactive)
CC1(C)CC(=O)NC1=O	99.2% (inactive)
OCc1cccc(F)c1	2.28% (active)
O=C(Nc1ccccc1)OCC(CN1CCCCC1)OC(=O)Nc1ccccc1 (stereo not given)	85.6% (inactive) and 108% (inactive)
CCNCc1ccccc1	111% (inactive)
S=c1ccc2ccccc2[nH]1	97.9% (inactive) and 97.2% (inactive)
CC(=O)Oc1ccc(C(c2ccc(OC(C)=O)cc2)c2ccccn2)cc1	107% (inactive) and 94.3% (inactive)
Clc1ccc2c(c1)N(C1CCCN(Cc3ccccc3)C1)c1ccccc1S2 (stereo not given)	17.1% (inactive)
CCN(CC)CCO/N=C1\CC(c2ccc(OC)c(OC)c2)Oc2ccccc21 (stereo not given)	104% (inactive)

Same assay, conditions: 100 µM

Structure (SMILES)	growth
CS/C(=C\c1ccc(C(=O)c2ccc(C)cc2)n1C)S(C)=O (stereo not given)	81.4% (inactive)
